High-throughput results (PubChem)
MITF inh – MITF inhibitors, primary screen, biochemical, AlphaScreen, human. 650,000 tested, 0.91% active. inhibition, % at 2.6 µM. AlphaScreen MITF homodimerization, bead proximity signal; in the data active means inhibition above about 50%;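 further: 0% = vehicle wells with protein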
Target sequence (O75030 whole entry, looked up): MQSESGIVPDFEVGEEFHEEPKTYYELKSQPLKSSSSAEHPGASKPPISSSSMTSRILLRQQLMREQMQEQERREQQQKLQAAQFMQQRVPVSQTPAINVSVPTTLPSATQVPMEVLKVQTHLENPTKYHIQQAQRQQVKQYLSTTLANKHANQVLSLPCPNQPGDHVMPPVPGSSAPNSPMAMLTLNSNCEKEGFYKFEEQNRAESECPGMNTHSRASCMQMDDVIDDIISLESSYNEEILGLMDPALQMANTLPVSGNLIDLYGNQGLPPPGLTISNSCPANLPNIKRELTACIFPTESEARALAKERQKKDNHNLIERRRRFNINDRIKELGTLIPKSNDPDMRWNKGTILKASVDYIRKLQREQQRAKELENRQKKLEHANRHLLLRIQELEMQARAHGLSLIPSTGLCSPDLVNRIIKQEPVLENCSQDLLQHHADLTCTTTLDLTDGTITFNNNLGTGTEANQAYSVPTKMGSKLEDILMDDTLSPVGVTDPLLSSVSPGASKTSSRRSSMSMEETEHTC
FBW7 act – FBW7 E3 ligase activators, primary screen, biochemical, AlphaScreen, human; normalized activity (activation), % at 26.1 µM; 650,000 tested, 0.13% active; AlphaScreen FBW7–phospho-cyclin E peptide binding, activator screen; in the data active means normalized activity above about 1.9%;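 further: purified mutant Fbw7 with reduced substrate affinity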
TEAD-YAP block – TEAD-YAP interaction inhibition, primary screen, TEAD-YAP interaction inhibitor project, luminescence, HEK-TIYL cells; TEAD-Gal4/YAP UAS-luciferase luminescence; inhibition, % at 9.12 µM; 640,000 tested, 1.4% active; AID 1259422, 2018; in the data active means inhibition above about 32%;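 further: 0% = median of test compound wells and 100% = reference inhibitor wells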
GPR151 activ – activators of human GPR151, primary screen, cell-based, PathHunter beta-arrestin, luminescence; G-protein coupled receptor 151 (Homo sapiens), Q8TDV0; PathHunter beta-arrestin GPR151 cells; activation, % at 11.2 µM; 650,000 tested, 1% active; AID 1508602, 2020; in the data active means activation above about 4.9%;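 further: 0% = median of compound wells and 100% = cells with positive control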
Active calls of the source: *. A selection: hits, their analogues and other compounds. The true share with any hit is near 3.5%.

`C=CCc1cccc(/C=N/NC(=O)c2ccccc2OC)c1O` gave MITF inh 8, FBW7 act 0, TEAD-YAP block -15 and GPR151 activ 0.
For CCOc1cc(/C=C2\C(=O)ON=C2c2ccccc2)ccc1OC the results were MITF inh 58*, FBW7 act 0, TEAD-YAP block -10 and GPR151 activ -1.
Cc1c(C(=O)Nc2ccc(C(C)C)cc2)sc2ncnc(N3CCN(c4ccccn4)CC3)c12 was read as MITF inh 2, FBW7 act 0, TEAD-YAP block 0 and GPR151 activ 0.
Oc1ccc(/C=N/NC(=S)Nc2cccnc2)cc1 was read as MITF inh 12, FBW7 act 0, TEAD-YAP block 65* and GPR151 activ -1.
CC1=NN(c2cccc(F)c2)C(=O)C1 was read as MITF inh -9, FBW7 act -1, TEAD-YAP block 3 and GPR151 activ -1.
Screening COc1ccc(CNn2c(-c3cc(OC)c(OC)c(OC)c3)nc3ccccc3c2=O)cc1OC returned MITF inh -1, FBW7 act 0, TEAD-YAP block 1 and GPR151 activ 2.
Screening CNS(=O)(=O)c1cccc(C(=O)OCC(=O)c2cc(C)n(CC3CCCO3)c2C)c1 (stereo unspecified) returned MITF inh -10, FBW7 act 0, TEAD-YAP block 57* and GPR151 activ 0.
Screening O=C(COc1ccccc1)Nc1ccccn1 returned MITF inh 1, FBW7 act 0, TEAD-YAP block 21 and GPR151 activ -4.
O=C(O)/C=C\C(=O)Nc1cccc(NC(=O)Cc2ccccc2)c1 was read as MITF inh 18, FBW7 act 0, TEAD-YAP block 1 and GPR151 activ 0.
Screening COC(=O)c1cn(NC(=O)c2cc([N+](=O)[O-])ccc2F)c(=O)c2ccccc12 returned MITF inh -8, FBW7 act 0, TEAD-YAP block 87* and GPR151 activ 0.
CC(C)(C)c1ccc(Oc2coc3cc(O)ccc3c2=O)cc1 was read as MITF inh 18, FBW7 act 1, TEAD-YAP block 64* and GPR151 activ 0.
CCOC(=O)Cn1c(=O)c2c(nc3n(C4CCCCC4)c(C)c(C)n23)n(C)c1=O was read as MITF inh -4, FBW7 act 0, TEAD-YAP block 0 and GPR151 activ -1.
Screening CCOc1ccc(/C=N/NC(=O)c2ccoc2C)cc1 returned MITF inh 11, FBW7 act 0, TEAD-YAP block 38* and GPR151 activ -9.
Screening COc1ccc(/C=C/c2cccc[n+]2C)c(OC)c1 returned MITF inh 25, FBW7 act 0, TEAD-YAP block 15 and GPR151 activ 0.
`O=C(C1=CCCC1)N1CCCC(CNC(=O)C2(c3ccc(Cl)cc3)CC2)C1` (stereo unspecified) gave MITF inh 11, FBW7 act 0, TEAD-YAP block -4 and GPR151 activ 0.
`CC(=O)c1ccc(-c2ccc(/C=C(\C#N)C(N)=C(C#N)C#N)o2)cc1` gave MITF inh -82, FBW7 act 1, TEAD-YAP block -12 and GPR151 activ -1.
For NCCC(=O)N1CCC(C(=O)Nc2ccc3[nH]ncc3c2)C1 (stereo unspecified) the results were MITF inh 6, FBW7 act 0, TEAD-YAP block 7 and GPR151 activ 0.
`CC(C)(C)/C(=C\c1nc2ccccc2[nH]c1=O)NN` gave MITF inh 3, FBW7 act 0, TEAD-YAP block 81* and GPR151 activ -6.
`CC1CC(C)CN(C(=O)CCNS(=O)(=O)c2ccc3[nH]c(=O)ccc3c2)C1` (stereo unspecified) gave MITF inh 0, FBW7 act 0, TEAD-YAP block 3 and GPR151 activ 0.
COC(=O)c1sccc1NC(=O)c1csc(C)c1-c1ccccc1 was read as MITF inh -1, FBW7 act 0, TEAD-YAP block 33* and GPR151 activ 0.
CC(=O)c1cccc(-c2ccc(NCCCN(C)C)nc2)c1 was read as MITF inh -2, FBW7 act -1, TEAD-YAP block 15 and GPR151 activ -1.
For CCC(C)(C)NCC(=O)Nc1ccccc1I the results were MITF inh 1, FBW7 act 0, TEAD-YAP block 6 and GPR151 activ 2.
Screening O=C(O)c1cccc2c1NC(c1ccc([N+](=O)[O-])cc1)C1CC=CC21 (stereo unspecified) returned MITF inh 65*, FBW7 act 0, TEAD-YAP block -4 and GPR151 activ 0.
Screening O=C1c2ccc([N+](=O)[O-])cc2C(=O)N1c1ccc(I)cc1 returned MITF inh 7, FBW7 act 2.2*, TEAD-YAP block 4 and GPR151 activ -1.
For Cc1ccc(S(=O)(=O)Nc2ccccc2/C=N\n2cnnc2)cc1 the results were MITF inh 2, FBW7 act 0, TEAD-YAP block 48* and GPR151 activ 0.
Cc1ccc(NC(=O)c2sc3ncnc(N4CCN(c5ccccc5F)CC4)c3c2C)c(Br)c1 was read as MITF inh 24, FBW7 act 2.0*, TEAD-YAP block -5 and GPR151 activ 1.
CC(C)(C)NC(=O)NC(=O)COc1ccccc1C#N was read as MITF inh 1, FBW7 act 0, TEAD-YAP block 40* and GPR151 activ -2.
c1ccc(Nc2nc(N3CCC(N4CCOCC4)CC3)nc3c2ncn3-c2ccsc2)cc1 was read as MITF inh 11, FBW7 act 0, TEAD-YAP block 33* and GPR151 activ 0.
Screening C[n+]1ccc(C(=O)NCCC[N+](C)(C)Cc2ccccc2)cc1/C=N/O returned MITF inh -12, FBW7 act 0, TEAD-YAP block -23 and GPR151 activ 2.
CN1CCN(c2ccc(-c3ccc4c(-c5cccc(O)c5)[nH]nc4n3)cn2)CC1 was read as MITF inh -5, FBW7 act 0, TEAD-YAP block 96* and GPR151 activ 0.
CC(C)(C)C1(C)OC(=O)C(=Cc2ccc(Br)o2)C(=O)O1 (stereo unspecified) was read as MITF inh 69*, FBW7 act 0, TEAD-YAP block -11 and GPR151 activ 0.
Screening COCCSc1nsc(NC(=O)Nc2cccc(C(C)=O)c2)n1 returned MITF inh 3, FBW7 act 0, TEAD-YAP block 33* and GPR151 activ 0.
Screening CCN1CCN(C(c2cccnc2)c2ccc3cccnc3c2O)CC1 (stereo unspecified) returned MITF inh 68*, FBW7 act 0, TEAD-YAP block 15 and GPR151 activ -1.
For COc1ccccc1Cn1c(=S)[nH]c2cc(C(=O)NC3CCCCCC3)ccc2c1=O the results were MITF inh -3, FBW7 act 0, TEAD-YAP block -6 and GPR151 activ 0.
